Assay results published in the supplement of paper PMC12494721.
Where a name gives a salt, the structure may show the parent alone.

Tests used:
Details in all cases: incubation time: 27 h, anaerobic, 37 °C;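 for the amine columns active = adjusted P below 0.05 in both replicates with a change the same way and a mean fold change under 0.8 or over 1.25; inactive = the rest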
[1] = tested on: Clostridium sporogenes DSM 1664; assay: growth (OD595) fold change vs plate DMSO controls (fold change (ratio)); higher = more growth
Procedure, shortened: (§1)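 Growth is the fold change relative to the median of plate DMSO controls. Readings came from anaerobic mGAM cultures in 96-well plates grown for 27 h at 37 °C and read at 595 nm. They were blank-subtracted, corrected for compound background with 20 µM compound solutions in water, and converted to OD with a calibration factor of 5. Values are means of 2 biological replicates, and fold changes above 1.5 were set to NA.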

[2] = tested on: Escherichia coli IAI1; assay: as above
Procedure, shortened: as §1

[3] = tested on: Klebsiella aerogenes DSM 30053; assay: as above
Procedure, shortened: as §1

[4] = tested on: Ruminococcus gnavus DSM 108212; assay: as above
Procedure, shortened: as §1

[5] = tested on: Klebsiella aerogenes DSM 30053; assay: fold change of Histamine concentration vs plate DMSO controls (fold change (ratio)); higher = more amine produced, active = hit call of the paper (significant change in both replicates, either direction)
Procedure, shortened: (§2)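 Each value is the fold change relative to DMSO-only wells on the same plate. Four gut bacterial strains were grown anaerobically in mGAM at 37 °C for 27 h in 80 µL wells, starting at OD 0.1 before a 1:1 dilution, with compounds at 20 µM final (sweeteners 50 µM). Whole cultures were extracted with cold acetonitrile/methanol containing 0.1% formic acid, centrifuged, and amines were quantified by LC–triple-quadrupole MS (dynamic MRM) against external calibration curves with within-batch drift correction. Values are means of 2 biological replicates.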

[6] = tested on: Clostridium sporogenes DSM 1664; assay: fold change of Tryptamine concentration vs plate DMSO controls (fold change (ratio)); higher = more amine produced, active = hit call of the paper (significant change in both replicates, either direction)
Procedure, shortened: as §2

[7] = tested on: Ruminococcus gnavus DSM 108212; assay: as above
Procedure, shortened: as §2

[8] = tested on: Escherichia coli IAI1; assay: fold change of Putrescine concentration vs plate DMSO controls (fold change (ratio)); higher = more amine produced, active = hit call of the paper (significant change in both replicates, either direction)
Procedure, shortened: as §2

[9] = tested on: Klebsiella aerogenes DSM 30053; assay: as above
Procedure, shortened: as §2

[10] = tested on: Escherichia coli IAI1; assay: fold change of Cadaverine concentration vs plate DMSO controls (fold change (ratio)); higher = more amine produced, active = hit call of the paper (significant change in both replicates, either direction)
Procedure, shortened: as §2

[11] = tested on: Klebsiella aerogenes DSM 30053; assay: as above
Procedure, shortened: as §2

[12] = tested on: Ruminococcus gnavus DSM 108212; assay: fold change of 2-Phenylethylamine concentration vs plate DMSO controls (fold change (ratio)); higher = more amine produced, active = hit call of the paper (significant change in both replicates, either direction)
Procedure, shortened: as §2

Row | Structure (SMILES) | growth [1] | growth [2] | growth [3] | growth [4] | fold change of Histamine concentration [5] | fold change of Tryptamine concentration [6] | fold change of Tryptamine concentration [7] | fold change of Putrescine concentration [8] | fold change of Putrescine concentration [9] | fold change of Cadaverine concentration [10] | fold change of Cadaverine concentration [11] | fold change of 2-Phenylethylamine concentration [12]
1 | CCOC(=O)c1ccc(OC(=O)CCCCCNC(=N)N)cc1 [Gabexate mesilate] (20 µM) | 1.07 | 1 | 0.974 | 1.02 | 0.978 (inactive) | 0.953 (inactive) | 0.865 (inactive) | 1.01 (inactive) | 1.07 (inactive) | 0.998 (inactive) | 1.04 (inactive) | 0.776 (inactive)
2 | C[C@]12C=CC(=O)C=C1CC[C@H]1[C@@H]3C[C@@H](O)[C@](O)(C(=O)CO)[C@@]3(C)C[C@H](O)[C@@]12F [Triamcinolone] (20 µM) | 1.01 | 0.986 | 1.02 | 0.944 | 0.954 (inactive) | 0.918 (inactive) | 1.02 (inactive) | 0.976 (inactive) | 1.02 (inactive) | 0.994 (inactive) | 0.992 (inactive) | 1.07 (inactive)
3 | Nc1nc(F)nc2c1ncn2[C@@H]1O[C@H](CO)[C@@H](O)[C@@H]1O [Fludarabine] (20 µM) | 0.775 | 0.524 | 0.982 | 0.936 | 0.976 (inactive) | 1.04 (inactive) | 0.796 (active) | 0.546 (inactive) | 0.965 (inactive) | 0.91 (inactive) | 1.02 (inactive) | 0.838 (inactive)
4 | CCCCOc1cc(C(=O)NCCN(CC)CC)c2ccccc2n1 [Dibucaine] (20 µM) | 1.14 | 1.01 | 1.06 | 1.02 | 0.93 (inactive) | 1.02 (inactive) | 1 (inactive) | 0.927 (inactive) | 0.955 (inactive) | 0.961 (inactive) | 1.03 (inactive) | 1.03 (inactive)
5 | CCCc1nn(C)c2c(=O)[nH]c(-c3cc(S(=O)(=O)N4CCN(C)CC4)ccc3OCC)nc12 [Sildenafil] (20 µM) | 1.23 | 1.01 | 1.02 | 1.14 | 0.993 (inactive) | 1.06 (inactive) | 1.15 (inactive) | 0.921 (inactive) | 0.98 (inactive) | 0.87 (inactive) | 1.04 (inactive) | 1.24 (inactive)
6 | CCC[C@@H]1C[C@@H](C(=O)N[C@@H]([C@H]2O[C@H](SC)[C@H](O)[C@@H](O)[C@H]2O)[C@H](C)Cl)N(C)C1 [Clindamycin hydrochloride] (20 µM) | 0.899 | 0.682 | 0.934 | 0.134 | 1.54 (inactive) | 0.0905 (active) | 0.136 (active) | 0.4 (inactive) | 0.537 (inactive) | 0.844 (inactive) | 0.932 (inactive) | 0.125 (active)
7 | Cc1cc(C)nc(NS(=O)(=O)c2ccc(N)cc2)n1 [Sulfamethazine sodium salt] (20 µM) | 1.01 | 0.957 | 0.984 | 0.999 | 1.06 (inactive) | 1.06 (inactive) | 1.04 (inactive) | 0.93 (inactive) | 1.03 (inactive) | 0.986 (inactive) | 0.995 (inactive) | 1.07 (inactive)
8 | CCN(CC)C(=O)c1ccc(O)c(OC)c1 [Ethamivan] (20 µM) | 1.12 | 1.02 | 1.05 | 0.873 | 0.973 (inactive) | 1.02 (inactive) | 1.04 (inactive) | 1.02 (inactive) | 1.02 (inactive) | 1.01 (inactive) | 1.01 (inactive) | 1.05 (inactive)
9 | CCc1nn(CCCN2CCN(c3cccc(Cl)c3)CC2)c(=O)n1CCOc1ccccc1 [Nefazodone hydrochloride] (20 µM) | 1.05 | 1.01 | 1.17 | 0.822 | 0.853 (inactive) | 0.922 (inactive) | 0.793 (active) | 0.996 (inactive) | 0.996 (inactive) | 1.03 (inactive) | 1.03 (inactive) | 0.824 (inactive)
10 | Cc1ncc([N+](=O)[O-])n1CC(C)O (centres undefined) [Secnidazole] (20 µM) | 0 | 1.07 | 1.02 | 0.0442 | 0.824 (inactive) | 0.0346 (active) | 0.041 (active) | 0.978 (inactive) | 1.03 (inactive) | 0.987 (inactive) | 1.02 (inactive) | 0.0431 (active)
11 | Nc1ccc(S(N)(=O)=O)cc1 [Sulfanilamide] (20 µM) | 0.877 | 1.03 | 0.987 | 1.15 | 0.919 (inactive) | 1.12 (inactive) | 1.11 (inactive) | 0.908 (inactive) | 0.951 (inactive) | 0.919 (inactive) | 1.03 (inactive) | 1.15 (inactive)
12 | CCCCOC(=O)c1ccc(O)cc1 [Butylparaben] (20 µM) | 1.09 | 0.963 | 0.965 | 1.01 | 1.01 (inactive) | 0.984 (inactive) | 0.964 (inactive) | 0.939 (inactive) | 0.968 (inactive) | 1.04 (inactive) | 0.984 (inactive) | 0.953 (inactive)
